Reference: PubChem BioAssay (Tox21)
Records with an inconclusive call do not appear. A call without a number means that no potency is given here. Activity calls are given as the source filed them. Calls come from the whole dose curve; as a rule, active = well fitted cell-killing curve with a large enough effect in the repeat runs; inconclusive = weak or mixed curves, or effect the other way; inactive = flat fitted curve, though single readings scatter.

assay: cAMP Responsive Elements (CRE) small molecule antagonists, cell-based qHTS assay: qHTS cell viability counter screen (AID 2060913); settings: CRE-bla HEK293T viability, CellTiter-Glo luminescence, 5 h; series mostly up to 92.4 µM; note: nearly all actives have a fitted effect of over 40% in size
From the text: U.S. Tox21 Program National Center for Advancing Translational Sciences [NCATS] Division of Preclinical Innovation [DPI] U.S. Environmental Protection Agency [EPA] National Institutes of Environmental Health Sciences [NIEHS] National Toxicology Program [NTP] U.S. Food and Drug Administration [FDA] Tox21 Assay Overview: CREB (cyclic-AMP Responsive Element Binding Protein) is a cellular transcription factor. It binds to certain DNA sequences called cAMP Responsive Elements (CRE) and regulates the transcription of the genes. […] This cell line can be used to find agonists/antagonists of the cyclic AMP signaling pathway. The activation of the report gene under culture conditions can be detected by fluorescence intensity. This cell line has been used to screen the Tox21 10K compound library to identify agonists that induce oxidative stress. The cytotoxicity of the Tox21 compound library against the CRE-bla cell line was tested in parallel by measuring the cell viability using CellTiter-Glo assay (Promega, Madison, WI) in the same wells.
Tox21 Assay Protocol Summary: CRE-bla Hek 293T cells were suspended in assay medium (DMEM containing 10% dialyzed FBS, 0.1 mM NEAA, 1 mM sodium pyruvate and 25 mM HEPES) and dispensed at 2,000 cells/4 uL /well into 1536-well black wall/clear bottom plates using a Multidrop Combi (ThermoFisher Scientific, Waltham, MA) dispenser. After the assay plates were incubated at 37 C/5% CO2 for 18 hrs, 23 nL of compounds dissolved in DMSO, positive controls or DMSO only was transferred to the assay plate by a pintool workstation (Kalypsys, San Diego, CA), followed by addition of 1 uL of 1.25uM NKH477 (0.25 uM as final concentration) in assay medium using a Flying Reagent Dispenser (Aurora Discovery, San Diego, CA). The plates were incubated at 37 C and 5% CO2 for 3 hrs. Then 1 uL of LiveBLAzer B/G FRET substrate (Invitrogen, Carlsbad, CA) was added to each well using Bioraptr Flying Reagent Dispenser (FRD, Aurora Discovery, San Diego, CA). The plates were incubated at room temperature for 2 h, then fluorescence intensities were measured using an Envision plate reader (PerkinElmer, Shelton, CT) at Excitation 405nm, Emission 460nm and 530nm. The % activity was determined from the ratio of 460nm/530nm. For cell viability readout that measures cytotoxicity, 4 uL /well of CellTiter-Glo reagent was added into the assay plates using Bioraptr FRD. After 30 min incubation at room temperature, the luminescence intensity in the assay plates was measured using a ViewLux (PerkinElmer, Shelton, CT) plate reader.
Potency is the fitted concentration of half-maximal effect.

Q: With `C[C@@H]1CC[C@H]2[C@@H](C)C(=O)O[C@@H]3O[C@@]4(C)CC[C@@H]1[C@]32OO4` as the compound, how does the Potency read?
A: Its Potency is “inactive”.

Q: For `CC(O)CCO` (stereo not given), which Potency is on record?
A: The Potency was “inactive”.

Q: Which Potency does the source give for `ClC(Cl)=C(Cl)Cl` here?
A: Its Potency is “inactive”.

Q: For `COc1cc(CC(C)N)cc2c1OCO2` (stereo not given), which Potency is on record?
A: Its Potency is “inactive”.

Q: With `CCN(CC)C(=O)[C@@H]1C=C2c3cccc4[nH]cc(c34)C[C@H]2N(C)C1` as the compound, how does the Potency read?
A: The Potency was “inactive”.

Q: With `CCOP(=O)(OCC)OCC` as the compound, how does the Potency read?
A: Its Potency is “inactive”.

Q: For `O=C1CCCCC1Cl` (stereo not given), which Potency is on record?
A: The Potency was “inactive”.

Q: With `CCOc1cc(Oc2ccc(C(F)(F)F)cc2Cl)ccc1[N+](=O)[O-]` as the compound, how does the Potency read?
A: Its Potency is “inactive”.

Q: Which Potency does the source give for `Clc1ccc(C(c2ccccc2Cl)C(Cl)(Cl)Cl)cc1` (stereo not given) here?
A: Its Potency is “inactive”.

Q: Which Potency does the source give for `Cc1ccc(N=CN(C)C=Nc2ccc(C)cc2C)c(C)c1` here?
A: The Potency was “inactive”.

Q: With `c1coc(-c2nc3ccccc3[nH]2)c1` as the compound, how does the Potency read?
A: Its Potency is “inactive”.

Q: For `O=[N+]([O-])c1ccccc1CCl`, which Potency is on record?
A: The Potency was “inactive”.

Q: With `O=S(=O)(O)OOS(=O)(=O)O` as the compound, how does the Potency read?
A: Its Potency is “inactive”.

Q: With `CC(C)C(=O)Cl` as the compound, how does the Potency read?
A: Its Potency is “inactive”.

Q: With `CC(NC(C)(C)C)C(=O)c1cccc(Cl)c1` (stereo not given) as the compound, how does the Potency read?
A: Its Potency is “inactive”.

Q: For `Nc1ccc([N+](=O)[O-])cc1Cl`, which Potency is on record?
A: The Potency was “inactive”.

Q: Which Potency does the source give for `COP(=S)(OC)Oc1ccc(S(=O)(=O)N(C)C)cc1` here?
A: The Potency was “inactive”.

Q: With `CCO/N=C(\CC)C1=C(O)CC(c2c(C)cc(C)cc2C)CC1=O` (stereo not given) as the compound, how does the Potency read?
A: Its Potency is “inactive”.

Q: Which Potency does the source give for `O=Cc1ccccc1` here?
A: The Potency was “inactive”.

Q: With `CC(Cl)CCl` (stereo not given) as the compound, how does the Potency read?
A: The Potency was “inactive”.

Q: Which Potency does the source give for `CC(C)Oc1cc(-n2nc(C(C)(C)C)oc2=O)c(Cl)cc1Cl` here?
A: Its Potency is “inactive”.

Q: Which Potency does the source give for `C=CC(=O)OC` here?
A: Its Potency is “inactive”.

Q: For `CCCCOC(=O)CCC(=O)OCCCC`, which Potency is on record?
A: Its Potency is “inactive”.

Q: With `ClCCN1CCCC1` as the compound, how does the Potency read?
A: Its Potency is “inactive”.

Q: For `ClC(Cl)(Cl)Br`, which Potency is on record?
A: The Potency was “inactive”.

Q: For `CCN(CC)C(=O)Cl`, which Potency is on record?
A: Its Potency is “inactive”.

Q: With `C[N+](C)(C)Cc1ccccc1` as the compound, how does the Potency read?
A: Its Potency is “inactive”.

Q: Which Potency does the source give for `O=[N+]([O-])c1c(Cl)c(Cl)cc(Cl)c1Cl` here?
A: The Potency was “inactive”.

Q: For `O=C(O)C(F)(F)C(F)(F)C(F)(F)C(F)(F)C(F)(F)C(F)(F)C(F)(F)C(F)(F)C(F)(F)C(F)(F)F`, which Potency is on record?
A: The Potency was “inactive”.

Q: For `N#CC(Cl)(Cl)Cl`, which Potency is on record?
A: The Potency was “inactive”.

Q: For `C[C@@H]1CC[C@@]2(OC1)O[C@H]1[C@@H](O)[C@H]3[C@@H]4CC[C@H]5C[C@@H](O[C@@H]6O[C@H](CO)[C@H](O[C@@H]7O[C@H](CO)[C@@H](O)[C@H](O[C@@H]8OC[C@@H](O)[C@H](O)[C@H]8O)[C@H]7O[C@@H]7O[C@H](CO)[C@@H](O)[C@H](O[C@@H]8O[C@H](CO)[C@@H](O)[C@H](O)[C@H]8O)[C@H]7O)[C@H](O)[C@H]6O)[C@H](O)C[C@]5(C)[C@H]4CC[C@]3(C)[C@H]1[C@@H]2C`, which Potency is on record?
A: Its Potency is 32.5 µM (active).

Q: Which Potency does the source give for `CCOP(=S)(OCC)Oc1cc(C)nc(C(C)C)n1` here?
A: Its Potency is “inactive”.

Q: With `O=C1C(Cl)C(CCl)CN1c1cccc(C(F)(F)F)c1` (stereo not given) as the compound, how does the Potency read?
A: Its Potency is “inactive”.

Q: For `CCC(=O)c1ccc(Cl)cc1`, which Potency is on record?
A: Its Potency is “inactive”.

Q: With `CCOP(=S)(OCC)Oc1nc(Cl)n(C(C)C)n1` as the compound, how does the Potency read?
A: The Potency was “inactive”.

Q: Which Potency does the source give for `CNc1cnn(-c2cccc(C(F)(F)F)c2)c(=O)c1Cl` here?
A: The Potency was “inactive”.

Q: Which Potency does the source give for `CCCCC(CC)CO[N+](=O)[O-]` (stereo not given) here?
A: Its Potency is “inactive”.

Q: With `C=C(C)C(=O)OCC1CO1` (stereo not given) as the compound, how does the Potency read?
A: Its Potency is “inactive”.

Q: Which Potency does the source give for `O=P(O)(O)CN(CP(=O)(O)O)CP(=O)(O)O` here?
A: Its Potency is “inactive”.

Q: With `O=C(Cc1ccccc1)OCCc1ccccc1` as the compound, how does the Potency read?
A: Its Potency is “inactive”.
